# Records with an inconclusive call do not appear. Entries that show only a call come without a potency. Active and inactive are the calls of the source. Unless noted, calls follow the shape of the dose curve; as a rule, active = well fitted curve in the direction sought with a large enough effect in the repeat runs; inconclusive = weak or mixed curves; inactive = no such curve, though single readings can be large; an effect the other way counts as inactive or inconclusive.
# Legend:
# [1] = qHTS assay to identify small molecule agonists of the RXR signaling pathway - cell viability counter screen (AID 1159529); also: series mostly up to about 77 µM; nearly all actives have a fitted effect of over 50% in size
# Outline: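 CellTiter-Glo luminescence gave viability in the wells also read for beta-lactamase. Cells (RXR-alpha-UAS-bla HEK 293T, 2% charcoal-stripped FBS medium) had 5 hr plating, then 16 hr compound exposure at 37 C; tetraoctyl ammonium bromide served as positive control.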
# [2] = qHTS assay to identify small molecule antagonists of the retinoid acid receptor (RAR) signaling pathway - cell viability counter screen (AID 1159551); also: nearly all actives have a fitted effect of over 35% in size
# Outline: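 C3RL4 RARE-luciferase line; cpds + retinol 1 uM final, 6 h, 37 C/5% CO2; CellTiter-Glo ATP luminescence, 30 min RT.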
# [3] = target: Retinoic acid receptor RXR-alpha (Homo sapiens) (UniProt P19793); experiment: qHTS assay to identify small molecule agonists of the RXR signaling pathway (AID 1159527; calls by dose curve; also: nearly all actives have a fitted effect of over 35% in size; also: potency is read from the fitted curve at half-maximal effect)
# Retinoic acid receptor RXR-alpha (Homo sapiens), sequence (P19793 whole entry, looked up): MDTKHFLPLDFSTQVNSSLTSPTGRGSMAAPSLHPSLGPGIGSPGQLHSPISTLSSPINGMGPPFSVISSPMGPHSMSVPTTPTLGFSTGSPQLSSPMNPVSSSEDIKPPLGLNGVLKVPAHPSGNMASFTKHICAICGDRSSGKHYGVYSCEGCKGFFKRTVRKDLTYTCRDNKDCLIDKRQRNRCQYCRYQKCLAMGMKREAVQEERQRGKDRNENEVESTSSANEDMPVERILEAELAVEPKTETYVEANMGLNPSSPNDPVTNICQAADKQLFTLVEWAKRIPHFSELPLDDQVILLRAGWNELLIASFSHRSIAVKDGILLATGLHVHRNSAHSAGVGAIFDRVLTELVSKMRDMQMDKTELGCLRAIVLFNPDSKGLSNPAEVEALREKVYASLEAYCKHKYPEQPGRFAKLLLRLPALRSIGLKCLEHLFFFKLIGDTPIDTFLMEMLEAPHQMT
# Outline: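 Agonist-mode beta-lactamase reporter assay: HEK 293T RXR-alpha-UAS-bla cells treated 16 hr at 37 C with compounds, 9-cis retinoic acid as positive control. LiveBLAzer FRET substrate, 405 nm excitation, 460/530 nm emission.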
# [4] = qHTS assay to identify small molecule antagonists of the retinoic acid receptor (RAR) signaling pathway (AID 1159552; also: nearly all actives have a fitted effect of over 50% in size; also: potency is read from the fitted curve at half-maximal effect)
# Outline: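 Luminescent RARE reporter read-out in C3RL4 cells: 6 hr co-treatment at 37 C of test compounds with retinol at 1 uM final. Cells plated overnight beforehand; luciferase reagent incubated 30 min at room temperature before reading.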
# [5] = qHTS assay to identify small molecule agonists of the retinoic acid receptor (RAR) signaling pathway (AID 1159553)
# Outline: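 RARE-luc C3RL4 cells; overnight attachment 37 C/5% CO2; compound (DMSO) 6 hr; luciferase reagent, 30 min RT; luminescence read-out.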
# [6] = qHTS assay to identify small molecule antagonists of the estrogen related receptor (ERR) signaling pathway - cell viability counter screen (AID 1224818); also: series mostly up to about 46 µM
# Outline: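 Fluorescence from CellTiter-Fluor, read 30 min after reagent addition at 37 C, measured viability of ERR cells exposed to compounds for 17.5 h. Cells had settled 6 h before dosing.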
# [7] = qHTS assay to identify small molecule antagonists of the estrogen related receptor signaling pathway with the pleiotropic PPARgamma coactivator (PGC) cell viability counter screen (AID 1224822; also: series mostly up to about 46 µM)
# Outline: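 Fluorescence read-out of CellTiter-Fluor after 30 min at 37 C; PGC/ERR cells, 2,000 per well, had been exposed to DMSO-dissolved compounds for 17.5 h following a 6 h pre-incubation.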
structure (smiles),measurement,setting,value
CCn1c(=O)c2c(nc(/C=C/c3ccc(OC)c(OC)c3)n2C)n(CC)c1=O,Potency,[1],inactive
same,outcome,[2],inactive
CC1=CC(=O)CCC1,Potency,[3],inactive
same,outcome,[2],inactive
same,Potency,[4],inactive
CC12CCC(CC1=O)C2(C)C (stereo unspecified),Potency,[3],inactive
same,Potency,[4],inactive
C=CCSCC1Nc2cc(Cl)c(S(N)(=O)=O)cc2S(=O)(=O)N1 (stereo unspecified),Potency,[1],inactive
same,outcome,[2],inactive
CCCCCCCCCCCCI,Potency,[3],inactive
same,outcome,[2],inactive
same,Potency,[4],inactive
same,Potency,[5],inactive
CCN1CCCC1CNC(=O)c1cc(S(N)(=O)=O)ccc1OC (stereo unspecified),Potency,[3],43.6 µM (active)
same,outcome,[2],inactive
same,Potency,[4],inactive
same,Potency,[5],inactive
same,outcome,[6],inactive
same,outcome,[7],inactive
COc1ccc(N=[N+]([O-])c2ccc(OC)cc2)cc1,Potency,[3],inactive
same,outcome,[2],inactive
same,Potency,[4],inactive
Cc1nccn1CC1CCc2c(c3ccccc3n2C)C1=O (stereo unspecified),Potency,[1],inactive
same,outcome,[2],inactive
CCN(CC)C(=O)c1ccc(O)c(OC)c1,Potency,[3],inactive
same,outcome,[6],inactive
same,outcome,[7],inactive
NC1CCN(c2cccc(Cl)n2)CC1,Potency,[3],inactive
same,outcome,[2],inactive
same,Potency,[4],inactive
same,Potency,[5],inactive
COC(=O)c1ccc(C(=O)OC)c(C(=O)OC)c1,Potency,[3],inactive
same,outcome,[2],inactive
same,Potency,[4],inactive
Nc1nc(F)nc2c1ncn2[C@@H]1O[C@H](CO)[C@@H](O)[C@@H]1O,Potency,[1],inactive
O=C(O)Cc1cc(I)c(Oc2cc(I)c(O)c(I)c2)c(I)c1,Potency,[3],15.2 µM (active)
same,outcome,[2],inactive
same,Potency,[4],42.4 µM (active)
same,Potency,[5],inactive
Nc1ncnc2c1ncn2Cc1c(F)cccc1Cl,Potency,[1],inactive
same,outcome,[2],inactive
C(=C(c1ccccc1)c1ccccc1)c1ccccc1,Potency,[3],inactive
same,Potency,[4],inactive
COc1nc(C)nc(N)n1,Potency,[1],inactive
same,outcome,[2],inactive
C=C(C)[C@H]1CC=C(C)CC1,Potency,[1],inactive
